Measurements published in PubChem BioAssay (EPA / NIEHS).
Inconclusive results are not listed. The source made the active and inactive calls. Rule for the calls: active = hit-call score of the fitted dose curve at least 0.9, where 1 is the maximum; inconclusive = response in the unintended direction; inactive = score below 0.9.

Molecular target: Oxysterols receptor LXR-beta (Homo sapiens) (UniProt P55055)
Experiment: ATG_LXRb_TRANS: Attagene TRANS-FACTORIAL HepG2 Assay for human Liver X Receptor beta (LXRb) (AID 2282981)
Settings: HepG2 Attagene TRANS GAL4-LXRb reporter, mRNA
Procedure, shortened: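 Gain-of-signal mRNA reporter endpoint, DMSO as negative control. Transiently transfected HepG2 cells carrying the NR-Gal4 chimera and GAL4-UAS reporter units were treated 24 h; transcripts quantified by RT-PCR and capillary electrophoresis fluorescence.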

Oxysterols receptor LXR-beta (Homo sapiens), sequence (P55055 whole entry, looked up): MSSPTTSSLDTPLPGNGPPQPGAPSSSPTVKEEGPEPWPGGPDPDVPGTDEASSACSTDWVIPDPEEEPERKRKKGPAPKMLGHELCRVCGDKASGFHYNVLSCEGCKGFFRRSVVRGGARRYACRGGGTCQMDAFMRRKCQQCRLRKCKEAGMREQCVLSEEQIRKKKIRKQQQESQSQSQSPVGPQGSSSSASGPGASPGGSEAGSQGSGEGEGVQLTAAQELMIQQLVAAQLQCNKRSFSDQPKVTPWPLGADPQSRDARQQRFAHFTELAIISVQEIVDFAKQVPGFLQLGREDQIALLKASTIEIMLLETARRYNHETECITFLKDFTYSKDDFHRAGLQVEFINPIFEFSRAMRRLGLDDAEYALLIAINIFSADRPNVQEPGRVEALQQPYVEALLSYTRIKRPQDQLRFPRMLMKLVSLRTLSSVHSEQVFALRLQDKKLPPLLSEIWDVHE

SMILES | outcome
Clc1ccc(C2(Cn3cncn3)CC(Br)CO2)c(Cl)c1 (centres undefined) | inactive
Cc1cc(=O)[nH]o1 | inactive
CCC(C)c1cccc(C(C)CC)c1O (centres undefined) | inactive
ClCc1cccnc1 | inactive
CNC | inactive
Oc1cccc2cccnc12 | inactive
N#CCCO | inactive
CCC(=O)C(CC(C)N(C)C)(c1ccccc1)c1ccccc1 (centres undefined) | inactive
COP(=S)(OC)Oc1cc(Cl)c(Cl)cc1Cl | inactive
O=C(NCO)NCO | inactive
NC(=S)Nc1ccccc1 | inactive
OCC(O)CCl (centres undefined) | inactive
CCOP(=O)(CN(CCO)CCO)OCC | inactive
N#Cc1ccccn1 | inactive
Nc1ccc(N=Nc2ccc(-c3ccc(N=Nc4c(S(=O)(=O)O)cc5cc(S(=O)(=O)O)c(N=Nc6ccccc6)c(O)c5c4N)cc3)cc2)c(N)c1 | inactive
Cl/C=C/Cl | inactive
Cc1ccccc1C(=O)Nc1cccc(OC(C)C)c1 | inactive
COP(=S)(OC)Oc1ccc(Sc2ccc(OP(=S)(OC)OC)cc2)cc1 | inactive
CCNc1nc(NC(C)(C)C)nc(SC)n1 | inactive
c1cc[c]([Hg][c]2ccccc2)cc1 | inactive

Molecular target: Hepatocyte nuclear factor 4-alpha (Homo sapiens) (UniProt P41235)
Experiment: ATG_HNF4a_TRANS: Attagene TRANS-FACTORIAL HepG2 Assay for human Hepatocyte Nuclear Factor 4 alpha (HNF4a) (AID 2282982)
Settings: HepG2 HNF4a transactivation reporter, mRNA readout
Procedure, shortened: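 Gain-of-signal mRNA induction, relative to DMSO vehicle, was read after 24 h compound treatment of HepG2 cells bearing transfected GAL4-UAS reporters. Detection used RT-PCR, 6-FAM primer extension and capillary electrophoresis.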

Hepatocyte nuclear factor 4-alpha (Homo sapiens), sequence (P41235 whole entry, looked up): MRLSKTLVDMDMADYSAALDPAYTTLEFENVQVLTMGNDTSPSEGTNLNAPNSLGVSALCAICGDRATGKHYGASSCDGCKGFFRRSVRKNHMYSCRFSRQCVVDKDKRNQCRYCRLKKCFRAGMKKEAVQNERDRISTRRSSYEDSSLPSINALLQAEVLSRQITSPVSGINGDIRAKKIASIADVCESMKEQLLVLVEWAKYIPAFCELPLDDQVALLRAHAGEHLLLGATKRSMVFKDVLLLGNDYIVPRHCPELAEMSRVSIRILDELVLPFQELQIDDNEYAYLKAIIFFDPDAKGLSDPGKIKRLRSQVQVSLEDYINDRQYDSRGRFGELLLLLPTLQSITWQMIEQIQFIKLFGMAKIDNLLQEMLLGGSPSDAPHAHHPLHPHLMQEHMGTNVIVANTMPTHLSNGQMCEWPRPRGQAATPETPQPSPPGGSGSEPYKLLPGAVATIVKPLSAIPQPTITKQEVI

SMILES | outcome
Clc1ccc(C2(Cn3cncn3)CC(Br)CO2)c(Cl)c1 (centres undefined) | inactive
CCOC(=O)/C=C(C)/C=C/C[C@@H](C)CCCC(C)C | inactive
Clc1nc(Cl)nc(Cl)n1 | inactive
Cc1cc(=O)[nH]o1 | inactive
CC1(C)Cc2cccc(O)c2O1 | inactive
CC1CN1P(=O)(N1CC1C)N1CC1C (centres undefined) | inactive
CCC(C)c1cccc(C(C)CC)c1O (centres undefined) | inactive
ClCc1cccnc1 | inactive
C=C(C)C#N | inactive
CC(C)CCCCCCOC(=O)c1ccccc1C(=O)OCCCCCCC(C)C | inactive
Oc1cccc2cccnc12 | inactive
N#CCCO | inactive
COP(=S)(OC)Oc1cc(Cl)c(Cl)cc1Cl | inactive
O=C(NCO)NCO | inactive
NC(=S)Nc1ccccc1 | inactive
N#Cc1ccccn1 | inactive
C[C@H]1CCCC(=O)CCC/C=C/c2cc(O)cc(O)c2C(=O)O1 | inactive
OCc1ccco1 | inactive
Nc1ccc(N=Nc2ccc(-c3ccc(N=Nc4c(S(=O)(=O)O)cc5cc(S(=O)(=O)O)c(N=Nc6ccccc6)c(O)c5c4N)cc3)cc2)c(N)c1 | inactive
Cl/C=C/Cl | inactive
Cc1ccccc1C(=O)Nc1cccc(OC(C)C)c1 | inactive
COP(=S)(OC)Oc1ccc(Sc2ccc(OP(=S)(OC)OC)cc2)cc1 | inactive
COc1ccc(C=O)cc1 | inactive
CCCCCCCCCl | inactive
CCC1(c2ccc(N)cc2)CCC(=O)NC1=O (centres undefined) | inactive
N#CN=C(N)N | inactive
c1cc[c]([Hg][c]2ccccc2)cc1 | inactive
